# Inconclusive results are not listed. Unmarked numbers belong to inactive results. Active and inactive are the calls of the source. Calls come from the whole dose curve.
# Experiment: p53 small molecule agonists, cell-based qHTS assay with rat liver microsomes (AID 1963578)
# Conditions: HCT-116 p53RE-bla, beta-lactamase ratio, 16 h; series mostly up to 66 µM; activation: at the top concentration
# From the text: U.S. Tox21 Program National Center for Advancing Translational Sciences [NCATS] Division of Preclinical Innovation [DPI] U.S. Environmental Protection Agency [EPA] National Institutes of Environmental Health Sciences [NIEHS] National Toxicology Program [NTP] U.S. Food and Drug Administration [FDA] Tox21 Assay Overview: p53, a tumor suppressor protein, is activated following cellular insult, including DNA damage and other cellular stresses. The activation of p53 regulates cell fate by inducing DNA repair, cell cycle arrest, apoptosis, or cellular senescence. The activation of p53, therefore, is a good indicator of DNA damage and other cellular stresses. […] The activation of the reporter gene under culture conditions can be detected by fluorescence intensity. This cell line was used to screen the Tox21 10K compound library in the condition of presence of rat liver microsomes and to identify agonists that activate the p53 signaling pathway after in vitro metabolic activation (Ooka et al., Archive of Toxicology 96:1975-1987, 2022).
# Tox21 Assay Protocol Summary: The p53RE-bla cells were dispensed at 4,000cells/3ul/well in 1536-well black-clear bottom plates. After the assay plates were incubated at 37 C, 5% CO2 incubator for 5 hours, 23 nL of compounds dissolved in DMSO, positive controls or DMSO only was transferred to the assay plate. Following compound addition, 3 uL of rat liver microsomes (Molecular Toxicology, Boone, NC) at final concentration of 0.5 mg/mL and 1uL of Beta-Nicotinamide adenine dinucleotide 2-phosphate (NADPH) at final concentration of 0.5 mg/mL were transferred to the assay plate. The plates were incubated at 37 C for 16 hours. 1 uL of LiveBLAzer detection mixture was added to each well and the plates were incubated at room temperature in the dark for 2 h.
# % is set by controls: 0 for no effect and ±100 for the full control effect.
Compound,activation,Potency
CC(=O)Oc1cccc(O)c1,-0.528% [at 30.3 µM],
CC(C)(C)c1n[nH]c(=O)n(N)c1=O,-0.232%,
CO[C@@H]1[C@@H](O[C@@H]2O[C@H](C)[C@@H](O[C@H]3C[C@@](C)(O)[C@@H](O)[C@H](C)O3)[C@H](N(C)C)[C@H]2O)[C@@H](CC=O)C[C@@H](C)[C@@H](O[C@@H]2CC[C@H](N(C)C)[C@@H](C)O2)/C=C/C=C/C[C@@H](C)OC(=O)C[C@H]1OC(C)=O,-0.896% [at 30.3 µM],
OCC(CO)N[C@H]1C[C@](O)(CO)[C@@H](O)[C@H](O)[C@H]1O,-0.802% [at 30.3 µM],
CC(C)=CCCC(C)O (stereo not given),-1.68%,
NC1CCCCC1N (stereo not given),,inactive
CC(C)c1ccc2c(C(C)C)cc(C(C)C)c(S(=O)(=O)O)c2c1,-0.0799%,
CC(=O)O[C@H](CC(=O)[O-])C[N+](C)(C)C,-0.842%,
COC(=O)c1cc(Cl)ccc1OC,0.154% [at 30.3 µM],
O=c1[nH]c(=O)c2cn[nH]c2[nH]1,0.0499%,
c1ccc(CCc2ccccc2)cc1,0.717%,
NCC1(Cc2noc(=O)[nH]2)CCCCC1,0.922%,
CC(C)=CCC/C(C)=C/C#N,0.629%,
CCCC(=O)OCc1ccccc1,0.803%,
C=CC(C)(O)CC/C=C(\C)CCC=C(C)C (stereo not given),-1.27%,
CCCCCCCCCCCCCCCCI,-1.95% [at 13.6 µM],
CC(=O)c1ccccc1O,18.6%,
C(/C=C/C=C/Nc1ccccc1)=Nc1ccccc1,-1.51%,
CC(=O)OCCOCCOCCOC(C)=O,,inactive
O=C(O)[C@H](O)[C@@H](O)[C@H](O[C@@H]1O[C@H](CO)[C@H](O)[C@H](O)[C@H]1O)[C@H](O)CO,-2.97% [at 30.3 µM],

Compound,activation,Potency
C#CC(C)(O)CC(C)C (stereo not given),4.29%,
IC(I)I,,inactive
NC(=O)c1ccccc1N,-2.08%,
NC(=O)CCCCC(N)=O,-0.101%,
O=C(Cl)c1ccccc1[N+](=O)[O-],-1.72%,
CN(C)CCC=C1c2ccccc2CCc2ccccc21,,inactive
CC(C)CCCCCCc1ccc(O)cc1,9.37%,
C=CCCC(=O)/C=C/C1C(C)=CCCC1(C)C (stereo not given),0.527%,
C=C(C)[C@@H]1CC[C@@H](C)C[C@@H]1O,0.515%,
C/C=C/C(=O)CCCC,-0.771%,
COC(=O)OC,,inactive
NC(=O)Nc1ccccc1,0.2%,
NS(=O)(=O)c1cc2c(cc1C(F)(F)F)NC(Cc1ccccc1)NS2(=O)=O (stereo not given),-2.43% [at 30.3 µM],
O=C(O)CNC(=O)c1ccccc1I,-0.46% [at 30.3 µM],
Clc1ccc2c(c1)Nc1ccccc1S2,0.621% [at 30.3 µM],
CCCCOC(=O)C(C)OC(=O)CCC (stereo not given),0.305%,
CCCCC(CC)C(=O)OCCOCCOCCOC(=O)C(CC)CCCC (stereo not given),,inactive
CC1=CC[C@@]23C[C@@H]1C(C)(C)[C@@H]2CC[C@H]3C,1.99%,
c1ccc(CCCc2ccncc2)cc1,1.11%,
O=C(O)C1CCC(C(=O)O)CC1 (stereo not given),-2.36%,

# Reference: PubChem BioAssay (Tox21)
